Experimental data: the supplement of paper PMC3334620
The full ranking holds about 33,000 sequences; the median of “E-score (-0.5 to 0.5)” is about -0.016, and the highest 2% start at about 0.31. What follows is part of a selection rich in the highest values, with near analogues and random picks from the rest.

Each sequence was assayed against Cst6 (UniProt P40535) (assay: PBM E-score (8-mer binding enrichment) (E-score (-0.5 to 0.5)); higher = stronger / more preferred TF binding). Settings: protein concentration: 200 nM; construct: GST-DNA-binding domain.
Experimental: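 Universal 'all 10-mer' protein binding microarrays (Agilent AMADID 015681) probed with GST-tagged S. cerevisiae TFs (full-length or DBD) made by in vitro transcription/translation (PURExpress), about 100-200 nM. Bound TF was detected with fluorescent anti-GST. Each ungapped 8-mer (which stands for itself and its reverse complement) is scored by the PBM enrichment score (E-score), a modified Wilcoxon-Mann-Whitney statistic from -0.5 to +0.5, computed with the Universal PBM Analysis Suite. Scale: above 0.35 generally sequence-specific binding.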

UniProt P40535, sequence (P40535 whole entry, the tested form may be a part): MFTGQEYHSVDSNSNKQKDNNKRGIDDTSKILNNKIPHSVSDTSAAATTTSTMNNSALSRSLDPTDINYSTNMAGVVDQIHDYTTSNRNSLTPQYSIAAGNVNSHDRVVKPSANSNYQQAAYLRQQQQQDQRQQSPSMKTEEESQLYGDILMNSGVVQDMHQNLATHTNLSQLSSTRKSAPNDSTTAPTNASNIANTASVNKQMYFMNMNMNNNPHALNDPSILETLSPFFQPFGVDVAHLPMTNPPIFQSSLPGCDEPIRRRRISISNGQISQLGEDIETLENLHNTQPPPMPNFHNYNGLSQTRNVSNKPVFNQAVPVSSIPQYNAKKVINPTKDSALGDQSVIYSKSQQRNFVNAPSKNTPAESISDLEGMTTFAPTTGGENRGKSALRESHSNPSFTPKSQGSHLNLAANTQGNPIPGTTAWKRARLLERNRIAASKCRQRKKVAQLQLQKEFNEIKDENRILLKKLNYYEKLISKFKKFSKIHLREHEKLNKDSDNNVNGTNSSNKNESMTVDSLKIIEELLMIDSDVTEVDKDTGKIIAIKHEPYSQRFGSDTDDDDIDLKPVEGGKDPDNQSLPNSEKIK

In order of rising “PBM E-score” value:
1. ACCGAGGG  -0.446
2. ACCCTGCT  -0.34
3. CCCAGGGC  -0.337
4. ACCCCCGC  -0.33
5. AGGGGTTC  -0.327
6. AGAGCCCA  -0.263
7. ACCTGCGA  -0.26
8. GCCCACGC  -0.238
9. CTCCTCAG  -0.231
10. AAGTCTGC  -0.226
11. GAGCACCA  -0.219
12. ACCAGGTC  -0.218
13. CAGGCATC  -0.213
14. GGCCCTGA  -0.208
15. CCGGATCC  -0.199
16. GCTTAGAC  -0.195
17. AAGTAAAG  -0.172
18. GCCATCAA  -0.169
19. AAGCGTCG  -0.151
20. AGGTGCGA  -0.148
21. CCAGCTCA  -0.146
22. AACGCCGG  -0.138
23. CCGTCAAG  -0.129
24. CAGGATGC  -0.125
25. CCGATAGA  -0.124
26. ACGTCGAG  -0.115
27. CTCATCTA  -0.113
28. TATAGGCA  -0.112
29. ACCCTTCG  -0.0964
30. AGGTCAAG  -0.0961
31. GAGTCAAC  -0.0954
32. CTCAGTAC  -0.0935
33. AAGCGTCC  -0.0893
34. ATCGTCTC  -0.0844
35. GCACTCTA  -0.0783
36. ACCGTCAG  -0.0719
37. CAAAGGTG  -0.0715
38. AGTCACGC  -0.07
39. GCTCGGCA  -0.0691
40. CCCATAAA  -0.0662
41. CGCCAGTA  -0.0657
42. CCATGGAA  -0.0645
43. ATATCAGC  -0.0588
44. AATGCCGG  -0.0561
45. ACGTTTCT  -0.0531
46. ACATCTGC  -0.0513
47. ATCTTCTC  -0.0503
48. CCTCATTC  -0.0459
49. GCGCCAAA  -0.042
50. ATGTTGGC  -0.0418
51. AGCTGCTG  -0.0369
52. AGGTCAAC  -0.0368
53. TCGAACCA  -0.0349
54. AACAGGCA  -0.0324
55. CCCAATCG  -0.0318
56. ACATCGGC  -0.0191
57. CCAATTGG  -0.0187
58. ACAGGAAG  -0.0175
59. ATCGTCGC  -0.0136
60. CCCATGAA  -0.00568
61. CTCATCGA  -0.0055
62. CAAGCGAG  -0.00525
63. CAACAGCA  0.00053
64. CCGTAAAG  0.00566
65. ATCCCGAA  0.00888
66. GGTCACGA  0.0109
67. CCGTCAAC  0.0147
68. AAGGTTGG  0.0155
69. AGTCATTA  0.0194
70. CAATTAGG  0.0223
71. AGTCACGA  0.0257
72. TGCTGACA  0.0293
73. GACCAAAC  0.0333
74. AATGCCGA  0.041
75. GTGATGGA  0.0419
76. TAGGCAGA  0.0434
77. CCGTAAAC  0.0456
78. ACAAGCGT  0.0465
79. CACACAGG  0.0469
80. AGGTCAAT  0.0479
81. CTCGTCAA  0.0507
82. CACGCCGC  0.0528
83. AGTCATTC  0.0571
84. GTGTCAAC  0.0573
85. CTCATCCA  0.0578
86. AGGTAAAT  0.0678
87. GCCGTCAA  0.0714
88. CTATCATC  0.0729
89. CCGTAAAA  0.0767
90. GGCATCAA  0.0768
91. GTGCAGAA  0.0789
92. ACCATGAA  0.0849
93. GCGTAAAA  0.0958
94. ATCATCCA  0.0994
95. GGTTTTGA  0.105
96. ACGTCGAA  0.112
97. TAAATTAA  0.127
98. CTCGTCAG  0.127
99. CTCATCAA  0.134
100. CTATCATA  0.14
101. ATGTAAAA  0.144
102. ACCATGAT  0.146
103. ATCATCTA  0.151
104. TTCATCAA  0.151
105. GCGTCAAA  0.151
106. CATTTATC  0.151
107. ACCGTCAA  0.159
108. ATCTTTAC  0.162
109. AAATTATG  0.164
110. GCGTAAAC  0.168
111. AGAAAACG  0.168
112. GCGGAAAA  0.17
113. GGTCATTA  0.178
114. ATCATCGA  0.183
115. ATATCATG  0.19
116. TCGTCAAA  0.195
117. CCCGTCAC  0.2
118. GCCGCCGC  0.205
119. AAGTAAAT  0.214
120. ATAAGAGA  0.217
121. CCTCACGC  0.22
122. AACGCCGA  0.23
123. TACGAAAA  0.233
124. CACGAAAA  0.247
125. AAATTAAT  0.248
126. ATGTCAAT  0.26
127. AATTTATA  0.263
128. ATATAACG  0.267
129. ATGTAAAC  0.269
130. GACGCCGC  0.271
131. GAGCGTCA  0.271
132. AAATTATA  0.278
133. CAGCGTCA  0.279
134. GCCATGAC  0.284
135. AAATTAGT  0.29
136. ACGTAAAG  0.306
137. AAATTATC  0.308
138. ATGTAAAT  0.309
139. ACGTAAAC  0.31
140. AATTTATC  0.312
141. AAATTATT  0.314
142. ATATCATA  0.315
143. ACGTCGAT  0.316
144. ATCATCAA  0.326
145. GACGAAAA  0.329
146. GCCGTCAC  0.334
147. GCGTCAAC  0.335
148. CCCATGAC  0.336
149. AAGCGTCA  0.336
150. ATATCATC  0.337
151. GTCATCGA  0.348
152. CTCGTCAC  0.349
153. ACGTAAAA  0.354
154. AACGCCGC  0.361
155. GTCATCTA  0.368
156. AACGCCGT  0.373
157. ACGTCAAG  0.373
158. GTCATCCA  0.383
159. GTCATCAA  0.385
160. ACGTAAAT  0.385
161. ACGTCAAA  0.389
162. ACCATGAC  0.395
163. TAGCGTCA  0.399
164. ATCGTCAC  0.401
165. AATGCCGT  0.418
166. ACCGTCAT  0.418
167. CGTCACGC  0.441
168. CGTCACGA  0.449
169. ACGTCAAT  0.455
170. CGTCATTC  0.467
171. CGTCATTA  0.477
172. ACGTCAAC  0.484
